# Assay results: PubChem BioAssay (EPA / NIEHS)
# Where “and” joins values, the source holds several entries; their conditions need not be identical. Identical values can stand only once. Results filed as inconclusive are left out. Some structures have more than one record in an assay (separate samples or runs), and their calls can disagree. Calls of active or inactive are those of the source. Rule for the calls, unless noted: active = hit-call score of the fitted dose curve at least 0.9, where 1 is the maximum; inconclusive = response in the unintended direction; inactive = score below 0.9.
# Columns and labels:
# [1] = target: Nuclear receptor subfamily 1 group I member 3 (Homo sapiens) (UniProt Q14994); assay: ATG_CAR_TRANS: Attagene TRANS-FACTORIAL HepG2 Assay for human Constitutive Androstane Receptor (CAR) (AID 2282969); conditions: HepG2 Attagene TRANS-FACTORIAL CAR reporter;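 note: activators raise reporter mRNA above DMSO so AC50 marks induction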
# In short: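 Steps: transient transfection of HepG2 with multiple GAL4-UAS reporter units; 24 h compound incubation; RNA isolation, RT-PCR, 6-FAM primer extension, HpaI digest; capillary electrophoresis. Gain-of-signal relative to DMSO negative control.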
# [2] = target: X-box-binding protein 1 (Homo sapiens) (UniProt P17861); assay: ATG_Xbp1_CIS: Attagene CIS-FACTORIAL HepG2 Assay for human X-box Binding Protein 1 (XBP1) (AID 2282972; active = hit-call score of the fitted dose curve at least 0.9, where 1 is the maximum; inactive = score below 0.9); conditions: HepG2 XBP1 cis-element reporter, Attagene multiplex; actives raise or lower the signal
# In short: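 Changes in reporter transcript abundance, read by RT-PCR and capillary electrophoresis, reflect endogenous transcription factor activity. Transfected HepG2 cells received compound for 24 hours; DMSO defined baseline for bidirectional analysis.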
# [3] = ATG_GAL4_TRANS: Attagene TRANS-FACTORIAL HepG2 Assay for GAL4 (Internal Marker) (AID 2282976); conditions: HepG2 Attagene TRANS GAL4 internal marker reporter
# In short: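 First, HepG2 cells were transfected with reporter units under GAL4-UAS control. Next, they were treated with chemical for 24 h. Finally, RNA was reverse-transcribed, PCR-amplified, FAM-labelled and resolved by capillary electrophoresis, with induction scored against DMSO.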
# [4] = target: Estrogen-related receptor gamma (Homo sapiens) (UniProt P62508); assay: ATG_ERRg_TRANS: Attagene TRANS-FACTORIAL HepG2 Assay for human Estrogen-Related Receptor gamma (ERRg) (AID 2282977); conditions: HepG2 Attagene TRANS reporter, ERRg transactivation;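 note: hits increase reporter signal over DMSO so potencies reflect activators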
# In short: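 Induction of reporter transcripts through a chimeric NR-Gal4 protein is quantified in transfected human HepG2 liver cells after 24 h chemical exposure, using RT-PCR with capillary electrophoresis detection and DMSO as baseline.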
# [5] = target: Bile acid receptor (Homo sapiens) (UniProt Q96RI1); assay: ATG_FXR_TRANS: Attagene TRANS-FACTORIAL HepG2 Assay for Farnesoid X Receptor (FXR) (AID 2282979); conditions: HepG2 Attagene TRANS FXR-GAL4 reporter transcription;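 note: hits raise reporter mRNA above DMSO so AC50 marks FXR activation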
# In short: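 Transient transfection of HepG2 with multiplexed GAL4-UAS reporter units; exogenous FXR-GAL4 chimera. Dose 24 h → TriZol RNA → oligo(dT) RT → PCR, 6-FAM primer extension, HpaI cut → CE. Gain vs DMSO.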
# [6] = target: Estrogen receptor (Homo sapiens) (UniProt P03372); assay: ATG_ERa_TRANS: Attagene TRANS-FACTORIAL HepG2 Assay for human Estrogen Receptor alpha (ERa) (AID 2282970); conditions: HepG2 Attagene TRANS ERa GAL4 reporter, mRNA
# In short: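 Liver-derived HepG2 cells expressing chimeric nuclear receptor-Gal4 proteins from transient transfection were exposed for 24 hours. Gain of reporter mRNA signal versus DMSO, read by capillary electrophoresis of FAM-labelled PCR products, was recorded.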
# [7] = target: Steroid hormone receptor ERR1 (Homo sapiens) (UniProt P11474); assay: ATG_ERRa_TRANS: Attagene TRANS-FACTORIAL HepG2 Assay for human Estrogen-Related Receptor alpha (ERRa) (AID 2282971); conditions: HepG2 Attagene TRANS reporter, ERRa transactivation
# In short: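 Reporter transcript induction was quantified by RT-PCR and capillary electrophoresis of FAM-labelled, HpaI-cut products after 24 h treatment of HepG2 cells carrying transiently transfected GAL4-UAS reporter units and an exogenous ERRa-Gal4 fusion; activity scored as increase over DMSO.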
# [8] = target: Oxysterols receptor LXR-alpha (Homo sapiens) (UniProt Q13133); assay: ATG_LXRa_TRANS: Attagene TRANS-FACTORIAL HepG2 Assay for human Liver X Receptor alpha (LXRa) (AID 2282980); conditions: HepG2 Attagene TRANS reporter, LXRa transactivation
# In short: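 Transfect HepG2 with GAL4-UAS multiplex reporter constructs (TRANS format, chimeric receptor-GAL4); treat 24 h; extract RNA, reverse-transcribe, PCR-amplify, FAM-label, HpaI-digest; resolve fragments by capillary electrophoresis. Upward response vs DMSO.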
# [9] = ATG_M_19_TRANS: Attagene TRANS-FACTORIAL HepG2 Assay for M19 Transcription Factor (Internal Marker) (AID 2282974); conditions: HepG2 Attagene TRANS-FACTORIAL M19 internal marker reporter
# In short: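 HepG2 cells transiently transfected with multiple GAL4-UAS reporter transcription units were exposed to chemicals for 24 h. Reporter mRNA was read by RT-PCR, 6-FAM primer extension, HpaI digestion and capillary electrophoresis; gain of signal fitted relative to DMSO.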
# [10] = target: Glucocorticoid receptor (Homo sapiens) (UniProt P04150); assay: ATG_GR_TRANS: Attagene TRANS-FACTORIAL HepG2 Assay for human Glucocorticoid Receptor (GR) (AID 2282978); conditions: HepG2 Attagene TRANS GR reporter, mRNA transcription;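 note: activators score as hits since higher reporter transcript over DMSO is fitted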
# In short: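 HepG2 cells transiently transfected with multiplexed reporter units in which chimeric NR-GAL4 proteins drive GAL4-UAS reporters; 24 h compound exposure. Reporter mRNA measured by RT-PCR, 6-FAM labelling, HpaI digestion and capillary electrophoresis; gain-of-signal fitted versus DMSO.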
# Sequence of Estrogen-related receptor gamma (Homo sapiens) (P62508 whole entry, looked up, the tested form may be a part): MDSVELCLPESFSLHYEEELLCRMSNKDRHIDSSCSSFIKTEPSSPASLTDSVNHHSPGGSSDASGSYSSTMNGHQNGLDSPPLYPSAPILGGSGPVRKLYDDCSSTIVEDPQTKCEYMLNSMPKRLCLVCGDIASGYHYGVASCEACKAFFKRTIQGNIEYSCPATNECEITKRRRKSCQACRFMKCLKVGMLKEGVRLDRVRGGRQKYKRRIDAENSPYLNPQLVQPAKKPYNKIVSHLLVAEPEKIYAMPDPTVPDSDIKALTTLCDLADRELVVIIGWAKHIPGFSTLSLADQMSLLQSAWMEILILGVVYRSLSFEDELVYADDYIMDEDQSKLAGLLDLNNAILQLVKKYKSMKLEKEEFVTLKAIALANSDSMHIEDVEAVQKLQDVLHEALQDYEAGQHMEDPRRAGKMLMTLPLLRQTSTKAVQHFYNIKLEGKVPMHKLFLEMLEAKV
# Sequence of Bile acid receptor (Homo sapiens) (Q96RI1 whole entry, looked up, the tested form may be a part): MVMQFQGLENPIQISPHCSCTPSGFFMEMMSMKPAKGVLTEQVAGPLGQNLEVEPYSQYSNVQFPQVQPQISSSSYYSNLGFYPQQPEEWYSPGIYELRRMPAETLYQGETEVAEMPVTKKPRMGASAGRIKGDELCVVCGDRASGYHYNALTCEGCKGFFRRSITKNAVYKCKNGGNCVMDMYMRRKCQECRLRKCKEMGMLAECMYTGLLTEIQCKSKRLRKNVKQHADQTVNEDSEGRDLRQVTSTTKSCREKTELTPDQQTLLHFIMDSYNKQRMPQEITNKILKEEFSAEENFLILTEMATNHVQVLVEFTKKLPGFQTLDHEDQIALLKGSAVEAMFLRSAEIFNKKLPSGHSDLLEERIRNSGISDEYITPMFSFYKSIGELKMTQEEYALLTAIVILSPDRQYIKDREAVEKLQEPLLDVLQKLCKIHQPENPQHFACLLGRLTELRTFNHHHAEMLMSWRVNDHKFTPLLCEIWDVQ
# Sequence of Oxysterols receptor LXR-alpha (Homo sapiens) (Q13133 whole entry, looked up, the tested form may be a part): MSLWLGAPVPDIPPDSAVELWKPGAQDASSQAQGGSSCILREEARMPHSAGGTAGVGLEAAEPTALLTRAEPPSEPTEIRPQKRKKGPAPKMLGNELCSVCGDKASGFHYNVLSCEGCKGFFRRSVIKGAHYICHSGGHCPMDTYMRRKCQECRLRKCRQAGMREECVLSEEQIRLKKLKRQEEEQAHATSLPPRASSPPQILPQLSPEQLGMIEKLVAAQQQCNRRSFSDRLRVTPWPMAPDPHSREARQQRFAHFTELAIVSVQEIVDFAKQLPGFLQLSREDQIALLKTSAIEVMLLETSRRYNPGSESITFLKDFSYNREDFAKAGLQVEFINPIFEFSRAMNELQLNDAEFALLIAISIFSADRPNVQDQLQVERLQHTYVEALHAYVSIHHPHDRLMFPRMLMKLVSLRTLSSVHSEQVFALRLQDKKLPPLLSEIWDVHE
# Sequence of X-box-binding protein 1 (Homo sapiens) (P17861 whole entry, looked up): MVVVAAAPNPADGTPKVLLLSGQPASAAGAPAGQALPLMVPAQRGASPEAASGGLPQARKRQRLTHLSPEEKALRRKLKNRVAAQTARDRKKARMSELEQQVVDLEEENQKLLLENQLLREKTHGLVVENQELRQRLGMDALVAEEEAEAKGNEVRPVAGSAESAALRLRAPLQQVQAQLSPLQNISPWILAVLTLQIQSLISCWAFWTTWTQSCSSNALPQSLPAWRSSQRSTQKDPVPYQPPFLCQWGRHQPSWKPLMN
# Sequence of Glucocorticoid receptor (Homo sapiens) (P04150 whole entry, looked up, the tested form may be a part): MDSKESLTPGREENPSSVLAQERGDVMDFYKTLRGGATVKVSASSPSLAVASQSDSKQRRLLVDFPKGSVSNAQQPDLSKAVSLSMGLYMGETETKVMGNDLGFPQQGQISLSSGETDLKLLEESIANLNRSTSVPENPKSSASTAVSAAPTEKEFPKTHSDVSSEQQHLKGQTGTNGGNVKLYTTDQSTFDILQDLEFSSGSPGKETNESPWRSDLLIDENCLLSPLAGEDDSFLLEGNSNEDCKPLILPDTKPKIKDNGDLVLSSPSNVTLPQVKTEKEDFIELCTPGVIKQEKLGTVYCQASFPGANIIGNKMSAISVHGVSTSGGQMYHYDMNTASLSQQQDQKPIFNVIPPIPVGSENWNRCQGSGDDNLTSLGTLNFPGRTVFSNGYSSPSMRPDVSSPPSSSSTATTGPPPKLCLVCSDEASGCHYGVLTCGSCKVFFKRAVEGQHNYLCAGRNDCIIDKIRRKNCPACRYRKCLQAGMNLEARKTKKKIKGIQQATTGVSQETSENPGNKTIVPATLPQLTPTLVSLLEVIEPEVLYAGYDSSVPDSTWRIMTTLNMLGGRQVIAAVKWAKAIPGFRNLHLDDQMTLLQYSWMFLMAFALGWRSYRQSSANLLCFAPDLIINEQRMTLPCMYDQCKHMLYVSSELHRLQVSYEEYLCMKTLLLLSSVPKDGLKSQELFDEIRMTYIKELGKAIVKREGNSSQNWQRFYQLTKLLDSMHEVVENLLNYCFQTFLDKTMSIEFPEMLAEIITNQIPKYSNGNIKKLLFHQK
# Sequence of Estrogen receptor (Homo sapiens) (P03372 whole entry, looked up, the tested form may be a part): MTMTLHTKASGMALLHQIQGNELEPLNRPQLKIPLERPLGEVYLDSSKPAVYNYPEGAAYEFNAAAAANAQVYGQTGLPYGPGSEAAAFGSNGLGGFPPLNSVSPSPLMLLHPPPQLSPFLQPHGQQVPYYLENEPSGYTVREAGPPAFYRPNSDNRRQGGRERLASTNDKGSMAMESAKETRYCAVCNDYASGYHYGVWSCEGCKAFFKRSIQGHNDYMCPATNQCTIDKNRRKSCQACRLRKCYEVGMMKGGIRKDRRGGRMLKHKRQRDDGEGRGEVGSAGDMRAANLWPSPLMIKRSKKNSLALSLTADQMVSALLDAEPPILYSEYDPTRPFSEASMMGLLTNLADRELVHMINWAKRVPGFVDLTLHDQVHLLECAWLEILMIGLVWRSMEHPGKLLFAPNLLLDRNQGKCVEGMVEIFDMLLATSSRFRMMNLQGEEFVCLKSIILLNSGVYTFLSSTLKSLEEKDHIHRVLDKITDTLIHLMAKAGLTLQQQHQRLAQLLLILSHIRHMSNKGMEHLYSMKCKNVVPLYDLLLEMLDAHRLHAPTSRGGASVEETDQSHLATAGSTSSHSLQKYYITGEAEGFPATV
# Sequence of Nuclear receptor subfamily 1 group I member 3 (Homo sapiens) (Q14994 whole entry, looked up, the tested form may be a part): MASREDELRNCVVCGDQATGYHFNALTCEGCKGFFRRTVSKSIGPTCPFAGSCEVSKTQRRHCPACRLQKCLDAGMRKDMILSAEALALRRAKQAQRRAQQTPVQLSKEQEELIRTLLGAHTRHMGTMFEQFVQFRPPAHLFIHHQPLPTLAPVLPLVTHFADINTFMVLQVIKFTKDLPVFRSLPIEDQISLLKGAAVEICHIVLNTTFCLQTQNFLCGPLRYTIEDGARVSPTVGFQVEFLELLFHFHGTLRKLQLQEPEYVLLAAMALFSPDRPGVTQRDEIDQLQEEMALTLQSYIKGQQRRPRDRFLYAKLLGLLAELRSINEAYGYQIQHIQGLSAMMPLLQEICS
# Sequence of Steroid hormone receptor ERR1 (Homo sapiens) (P11474 whole entry, looked up, the tested form may be a part): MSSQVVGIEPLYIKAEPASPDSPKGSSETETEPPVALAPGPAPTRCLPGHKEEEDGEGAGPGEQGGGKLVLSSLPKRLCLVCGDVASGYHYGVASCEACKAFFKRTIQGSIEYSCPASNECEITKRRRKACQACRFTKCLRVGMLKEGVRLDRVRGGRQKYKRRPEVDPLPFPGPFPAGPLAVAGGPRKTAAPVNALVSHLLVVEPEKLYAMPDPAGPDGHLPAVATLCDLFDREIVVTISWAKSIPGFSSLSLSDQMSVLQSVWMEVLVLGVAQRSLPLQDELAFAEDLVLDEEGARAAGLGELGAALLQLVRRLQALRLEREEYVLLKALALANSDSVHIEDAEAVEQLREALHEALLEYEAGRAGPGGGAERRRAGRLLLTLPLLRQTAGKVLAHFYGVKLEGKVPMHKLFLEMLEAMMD
structure (smiles),measurement,setting,value
C=CC(F)(F)C(F)(F)C(F)(F)C(F)(F)F,outcome,[1],inactive
same,outcome,[2],inactive
same,outcome,[3],inactive
same,outcome,[4],inactive
same,outcome,[5],inactive
O=C(O)CCC(F)(F)C(F)(F)C(F)(F)C(F)(F)C(F)(F)F,AC50,[6],118 µM (active)
same,outcome,[6],inactive
same,outcome,[7],inactive
same,outcome,[5],inactive
same,outcome,[8],inactive
CC(=O)Nc1ccc(S(N)(=O)=O)cc1,outcome,[6],inactive
same,outcome,[7],inactive
same,outcome,[2],inactive
same,outcome,[9],inactive
same,outcome,[3],inactive
same,outcome,[5],inactive
same,outcome,[8],inactive
FCOC(C(F)(F)F)C(F)(F)F,outcome,[1],inactive
same,outcome,[2],inactive
same,outcome,[9],inactive
same,outcome,[3],inactive
same,outcome,[5],inactive
NCc1cccc(CN)c1,outcome,[1],inactive
same,outcome,[2],inactive
same,outcome,[9],inactive
same,outcome,[3],inactive
same,outcome,[10],inactive
same,outcome,[5],inactive
same,outcome,[8],inactive
Brc1cc(Br)c(Oc2c(Br)cc(Br)c(Br)c2Br)cc1Br,outcome,[6],inactive
same,outcome,[7],inactive
same,outcome,[2],inactive
same,outcome,[9],inactive
same,outcome,[3],inactive
same,outcome,[4],inactive
same,outcome,[10],inactive
same,outcome,[5],inactive
O=C(C=C(O)C(F)(F)F)C(F)(F)F,outcome,[6],inactive
same,outcome,[7],inactive
same,outcome,[2],inactive
same,outcome,[9],inactive
same,outcome,[3],inactive
same,outcome,[10],inactive
same,outcome,[5],inactive
Cc1cc(C(C)(C)C)c(O)c(C(C)(C)C)c1,outcome,[1],inactive
same,outcome,[9],inactive
same,outcome,[5],inactive
same,outcome,[8],inactive
O=P(O)(O)CCC(F)(F)C(F)(F)C(F)(F)C(F)(F)C(F)(F)C(F)(F)F,outcome,[6],inactive
same,outcome,[7],inactive
same,outcome,[2],inactive
same,outcome,[9],inactive
same,outcome,[3],inactive
same,outcome,[10],inactive
same,outcome,[5],inactive
same,outcome,[8],inactive
O=S(=O)(O)c1ccc2cc(O)ccc2c1,outcome,[1],inactive
same,outcome,[2],inactive
same,outcome,[9],inactive
same,outcome,[10],inactive
CC1CCC(CO)CC1 (stereo not given),AC50,[6],62.4 µM (active)
same,outcome,[6],inactive
same,outcome,[2],inactive
same,outcome,[9],inactive
same,outcome,[3],inactive
C=CC(=O)OCCN(CC)CC,outcome,[1],inactive
same,AC50,[2],29 µM (active)
same,outcome,[9],inactive
same,outcome,[3],inactive
same,outcome,[5],inactive
same,outcome,[8],inactive
O=C(CC(=O)C(F)(F)C(F)(F)C(F)(F)F)c1cccs1,outcome,[6],inactive
same,outcome,[7],inactive
same,AC50,[2],8.17 µM (active) and 32.9 µM (active)
same,outcome,[9],inactive
same,outcome,[4],inactive
same,outcome,[5],inactive
same,outcome,[8],inactive
CCCCCCOC(=O)c1ccc(O)cc1,AC50,[6],3.24 µM (active)
same,outcome,[7],inactive
same,AC50,[2],54.6 µM (active)
same,outcome,[9],inactive
same,outcome,[5],inactive
same,outcome,[8],inactive
O=C1C=CC(=O)N1c1cccc(N2C(=O)C=CC2=O)c1,outcome,[6],inactive
same,outcome,[7],inactive
same,outcome,[2],inactive
same,outcome,[4],inactive
same,outcome,[5],inactive
same,outcome,[8],inactive
FC(F)(F)C1(F)C(F)(F)C(F)(F)C(F)(F)C(F)(C(F)(F)F)C1(F)F (stereo not given),outcome,[6],inactive
same,outcome,[7],inactive
same,outcome,[2],inactive
same,outcome,[3],inactive
same,outcome,[10],inactive
same,outcome,[5],inactive
FC(F)(F)C1(F)C(F)(F)C(F)(F)C(F)(F)C1(F)F,outcome,[6],inactive
same,outcome,[7],inactive
same,outcome,[9],inactive
same,outcome,[3],inactive
same,outcome,[10],inactive
same,outcome,[5],inactive
CCCCN(C)C,outcome,[1],inactive
same,outcome,[2],inactive
same,outcome,[10],inactive
same,outcome,[5],inactive
C=C(c1ccc(C(=O)O)cc1)c1cc2c(cc1C)C(C)(C)CCC2(C)C,AC50,[6],31.2 µM (active)
same,outcome,[6],inactive
same,outcome,[7],inactive
same,AC50,[2],16.9 µM (active)
same,outcome,[2],inactive
same,outcome,[9],inactive
same,outcome,[10],inactive
same,outcome,[8],inactive
COc1cc([N+](=O)[O-])ccc1N,outcome,[1],inactive
same,outcome,[9],inactive
same,outcome,[3],inactive
COC(O)c1ccccc1 (stereo not given),AC50,[6],56.7 µM (active)
same,outcome,[7],inactive
same,outcome,[2],inactive
same,outcome,[3],inactive
same,outcome,[4],inactive
same,outcome,[5],inactive
O=C(O)C(=O)O,outcome,[1],inactive
same,outcome,[2],inactive
same,outcome,[9],inactive
same,outcome,[3],inactive
same,outcome,[10],inactive
same,outcome,[8],inactive
CC(C)[C@@H]1CC[C@@H](C)C[C@H]1O,outcome,[1],inactive
same,outcome,[2],inactive
same,outcome,[9],inactive
same,outcome,[3],inactive
same,outcome,[5],inactive
O=C1OC2(c3ccccc31)c1cc(I)c(O)c(I)c1Oc1c2cc(I)c(O)c1I,outcome,[1],inactive
same,outcome,[2],inactive
same,outcome,[9],inactive
same,outcome,[3],inactive
same,outcome,[4],inactive
same,outcome,[8],inactive
O=C(c1cc(O)c(O)c(O)c1)c1ccc(O)c(O)c1O,outcome,[1],inactive
same,outcome,[2],inactive
same,outcome,[4],inactive
same,outcome,[10],inactive
same,outcome,[5],inactive
same,outcome,[8],inactive
Clc1ccc2c(Cl)ccnc2c1,outcome,[6],inactive
same,outcome,[7],inactive
same,outcome,[10],inactive
Oc1c(Cl)cc(Cl)cc1Sc1cc(Cl)cc(Cl)c1O,outcome,[6],inactive
same,outcome,[4],inactive
same,outcome,[10],inactive
same,outcome,[5],inactive
CCCCCCCCCCCC(=O)NCCCN(C)C,outcome,[6],inactive
same,AC50,[2],19.1 µM (active)
same,outcome,[9],inactive
COCC1CCC(CO)CC1 (stereo not given),outcome,[6],inactive
same,outcome,[2],inactive
same,outcome,[8],inactive
O=C(O)CCC(F)(F)C(F)(F)C(F)(F)C(F)(F)C(F)(F)C(F)(F)F,AC50,[6],46.1 µM (active)
same,outcome,[2],inactive
same,outcome,[9],inactive
same,outcome,[3],inactive
same,outcome,[10],inactive
same,outcome,[5],inactive
OCC1CCC(CO)CC1 (stereo not given),outcome,[6],inactive
same,outcome,[2],inactive
same,outcome,[10],inactive
same,outcome,[5],inactive
same,outcome,[8],inactive
CCC(=O)O,outcome,[6],inactive
same,outcome,[2],inactive
same,outcome,[9],inactive
same,outcome,[3],inactive
same,outcome,[10],inactive
